Data published in PubChem BioAssay AID1159580 (chemical genetic matrix, 2015).
About 2,000 (36%) of roughly 5,500 compounds were called active. Not shown: some 18% with an inconclusive outcome. The list shows a part of the results. A number with no mark means an inactive call. No stated cut-off is given here; in the data, active means normalized growth mostly below about 0.91 (no sharp cut-off); inconclusive means no clear call, values can overlap the other calls; inactive means mostly above about 0.92.

Experiment: chemical genetic growth profiling, strain panel (AID 1159580);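 further: tested at 20 µM; growth read once vehicle control cultures reached saturation at 30 °C; 1 = growth at the plate median or of vehicle wells; lower values mean less growth of the strain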
Details: growth OD
[1] = S. cerevisiae deletion strains, locus YHR030C, strain SLT2, active compounds read low
[2] = S. cerevisiae deletion strains, locus YAL013W, strain DEP1, active compounds read low
[3] = S. cerevisiae deletion strains, locus YBR229C, strain ROT2, active compounds read low
[4] = S. cerevisiae deletion strains, locus YDL101C, strain DUN1, active compounds read low
[5] = S. cerevisiae deletion strains, locus YDL134C, strain PPH21, active compounds read low
[6] = S. cerevisiae deletion strains, locus YDR150W, strain NUM1, active compounds read low
[7] = S. cerevisiae deletion strains, locus YEL061C, strain CIN8, active compounds read low
[8] = S. cerevisiae deletion strains, locus YGR078C, strain PAC10, active compounds read low
[9] = S. cerevisiae deletion strains, locus YGR229C, strain SMI1, active compounds read low
[10] = S. cerevisiae deletion strains, locus YHR087W, strain rtc3, active compounds read low
[11] = S. cerevisiae deletion strains, locus YJL187C, strain SWE1, active compounds read low
[12] = S. cerevisiae deletion strains, locus YJR043C, strain POL32, active compounds read low
[13] = S. cerevisiae deletion strains, locus YJR075W, strain HOC1, active compounds read low
[14] = S. cerevisiae deletion strains, locus YKL190W, strain CNB1, active compounds read low
[15] = S. cerevisiae deletion strains, locus YLR039C, strain RIC1, active compounds read low
[16] = S. cerevisiae deletion strains, locus YLR058C, strain SHM2 (second series), active compounds read low
[17] = S. cerevisiae deletion strains, locus YLR085C, strain ARP6, active compounds read low
[18] = S. cerevisiae deletion strains, locus YLR262C, strain YPT6, active compounds read low
[19] = S. cerevisiae deletion strains, locus YML094W, strain GIM5, active compounds read low
[20] = S. cerevisiae deletion strains, locus YMR219W, strain ESC1, active compounds read low
[21] = S. cerevisiae deletion strains, locus YMR263W, strain SAP30, active compounds read low
[22] = S. cerevisiae deletion strains, locus YNL153C, strain GIM3, active compounds read low
[23] = S. cerevisiae deletion strains, locus YNL298W, strain CLA4 (second series), active compounds read low
[24] = S. cerevisiae deletion strains, locus YNL322C, strain KRE1, active compounds read low
[25] = S. cerevisiae deletion strains, locus YNR030W, strain Alg12, active compounds read low
[26] = S. cerevisiae deletion strains, locus YPL055C, strain LGE1, active compounds read low
[27] = S. cerevisiae deletion strains, locus YPL241C, strain CIN2, active compounds read low
[28] = S. cerevisiae deletion strains, locus YPR135W, strain CTF4, active compounds read low
[29] = S. cerevisiae strains, strain wild type, active compounds read low

For `CN(C(=O)C(Cl)Cl)c1ccc(OC(=O)c2ccco2)cc1`, the normalized growth [1] was 0.959, the normalized growth (S. cerevisiae deletion strains, locus YHR079C, strain IRE1, active compounds read low) was 0.98 and the normalized growth (S. cerevisiae deletion strains, locus YJL095W, strain BCK1, active compounds read low) was 0.973. For the same molecule, the normalized growth (S. cerevisiae deletion strains, locus YJR066W, strain TOR1, active compounds read low) was 0.915, the normalized growth (S. cerevisiae deletion strains, locus YLR113W, strain HOG1, active compounds read low) was 1.05 and the normalized growth (S. cerevisiae deletion strains, locus YNL183C, strain NPR1, active compounds read low) was 0.96. The normalized growth (S. cerevisiae deletion strains, locus YOR231W, strain MKK1, active compounds read low) was 0.975 and the normalized growth (S. cerevisiae deletion strains, locus YPL256C, strain CLN2, active compounds read low) was 1.

`COC(=O)c1scc(S(=O)(=O)C(C)C)c1N/N=C(/C#N)C(=O)c1ccccc1` gave a normalized growth [2] of 0.965, a normalized growth [3] of 0.974 and a normalized growth [4] of 0.986. It also gave a normalized growth [5] of 0.974, a normalized growth [6] of 0.973 and a normalized growth [7] of 0.965. It also gave a normalized growth [8] of 0.969, a normalized growth [9] of 0.971 and a normalized growth [1] of 0.929. For the same molecule, the normalized growth [10] was 0.927, the normalized growth [11] was 1.03 and the normalized growth [12] was 0.995. It also gave a normalized growth [13] of 0.961, a normalized growth [14] of 0.976 and a normalized growth [15] of 0.902. It also gave a normalized growth [16] of 0.954, a normalized growth [17] of 1.06 and a normalized growth [18] of 0.839. It also gave a normalized growth [19] of 1.04, a normalized growth [20] of 0.95 and a normalized growth [21] of 0.905. The normalized growth [22] was 0.998, the normalized growth [23] was 0.983 and the normalized growth [24] was 0.942 (active). The normalized growth [25] was 1.01, the normalized growth (S. cerevisiae deletion strains, locus YOL006C, strain TOP1, active compounds read low) was 0.923 and the normalized growth [26] was 0.885. The normalized growth [27] was 1.02, the normalized growth [28] was 0.928 and the normalized growth [29] was 0.967.

Molecule `CC(C)S(=O)(=O)c1csc(C(N)=O)c1Cl` has a normalized growth [2] of 1.01, a normalized growth [3] of 1.02 and a normalized growth (S. cerevisiae deletion strains, locus YCL061C, strain MRC1, active compounds read low) of 1.02. The normalized growth [4] was 0.989, the normalized growth [5] was 1.01 and the normalized growth [6] was 0.958. The normalized growth [7] was 1.04, the normalized growth [8] was 1 and the normalized growth [9] was 1. The normalized growth [1] was 1.09, the normalized growth [10] was 1 and the normalized growth [11] was 0.983. It also gave a normalized growth [12] of 1.01, a normalized growth [13] of 1.01 and a normalized growth [14] of 1.01. For the same molecule, the normalized growth [15] was 1.05, the normalized growth [16] was 1.01 and the normalized growth [17] was 1.02. For the same molecule, the normalized growth [18] was 1.05, the normalized growth [19] was 0.996 and the normalized growth [20] was 1.01. The normalized growth [21] was 0.996, the normalized growth (S. cerevisiae deletion strains, locus YMR307W, strain GAS1, active compounds read low) was 1.01 and the normalized growth [22] was 1. It also gave a normalized growth [23] of 1.04, a normalized growth [24] of 1.01 and a normalized growth [25] of 1.03. It also gave a normalized growth [26] of 0.954, a normalized growth [27] of 0.991 and a normalized growth [28] of 1.07. For the same molecule, the normalized growth [29] was 1.02.
